# From the supplement of paper PMC8728848
# Many of the other results were omitted from the sample, so the strongest signals are more common in it than they were.
# What was measured:
# Test in all cases: glycan array binding signal (z-score within array); higher = stronger binding
# Conditions in all cases: glycan notation: IUPAC condensed, linker removed
# [1] = target: Fuc(a1-2)Gal(b1-3)GalNAc(a1-3)[Fuc(a1-2)]Gal(b1-4)Glc
# Procedure, shortened: (§1)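 The binding signal is a Z-score computed within each array and averaged over linkers. Arrays of the same protein sequence at different concentrations or buffers were also averaged together. Data originate from 3228 arrays in the Consortium for Functional Glycomics database, kept only where the protein sequence was available.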
# [2] = target: Fuc(a1-2)Gal(b1-3)[Fuc(a1-4)]GlcNAc(b1-2)Man(a1-3)[Fuc(a1-2)Gal(b1-3)[Fuc(a1-4)]GlcNAc(b1-2)Man(a1-6)]Man(b1-4)GlcNAc(b1-4)[Fuc(a1-6)]GlcNAc(b1-4)[Fuc(a1-6)]GlcNAc
# Procedure, shortened: as §1
# Fuc(a1-2)Gal(b1-4)Glc6S = target: Fuc(a1-2)Gal(b1-4)Glc6S
# Procedure, shortened: as §1
# [3] = target: Fuc(a1-2)Gal(b1-4)GlcNAc(b1-3)GalNAc
# Procedure, shortened: as §1
# [4] = target: Fuc(a1-2)Gal(b1-4)[Fuc(a1-3)]GlcNAc(b1-3)Gal(b1-4)[Fuc(a1-3)]GlcNAc
# Procedure, shortened: as §1
# [5] = target: Fuc(a1-2)[Gal(a1-3)]Gal(b1-3)GlcNAc(b1-3)GalNAc
# Procedure, shortened: as §1
# [6] = target: Fuc(a1-2)[GalNAc(a1-3)]Gal(b1-4)GlcNAc(b1-2)Man(a1-3)[Fuc(a1-2)[GalNAc(a1-3)]Gal(b1-4)GlcNAc(b1-2)Man(a1-6)]Man(b1-4)GlcNAc(b1-4)GlcNAc
# Procedure, shortened: as §1
# [7] = target: Fuc(a1-3)[Gal(b1-4)]GlcNAc(b1-6)[Gal(b1-3)GlcNAc(b1-3)]Gal(b1-4)Glc
# Procedure, shortened: as §1
# Fuc(a1-4)GlcNAc = target: Fuc(a1-4)GlcNAc
# Procedure, shortened: as §1
# Gal(a1-3)Gal(b1-3)GlcNAc = target: Gal(a1-3)Gal(b1-3)GlcNAc
# Procedure, shortened: as §1
# [8] = target: Gal(a1-4)Gal(b1-4)GlcNAc(b1-2)Man(a1-3)[Gal(a1-4)Gal(b1-4)GlcNAc(b1-2)Man(a1-6)]Man(b1-4)GlcNAc(b1-4)GlcNAc
# Procedure, shortened: as §1
# [9] = target: Gal(b1-3)GalNAc(a1-3)[Fuc(a1-2)]Gal(b1-4)Glc
# Procedure, shortened: as §1
# Gal(b1-3)GlcNAc(b1-2)Man = target: Gal(b1-3)GlcNAc(b1-2)Man
# Procedure, shortened: as §1
# [10] = target: Gal(b1-3)[GlcNAc(b1-6)]GalNAc
# Procedure, shortened: as §1
# [11] = target: Gal(b1-3)[Neu5Ac(a2-6)]GlcNAc(b1-4)Gal(b1-4)Glc
# Procedure, shortened: as §1
# [12] = target: Gal(b1-4)GalNAc(b1-3)[Fuc(a1-2)]Gal(b1-4)GlcNAc
# Procedure, shortened: as §1
# Gal(b1-4)GlcNAc(b1-2)Man = target: Gal(b1-4)GlcNAc(b1-2)Man
# Procedure, shortened: as §1
# [13] = target: Gal(b1-4)GlcNAc(b1-2)Man(a1-6)Man(b1-4)GlcNAc(b1-4)GlcNAc
# Procedure, shortened: as §1
# [14] = target: Gal(b1-4)GlcNAc(b1-2)[Gal(b1-4)GlcNAc(b1-6)]Man(a1-6)[GlcNAc(b1-4)][Gal(b1-4)GlcNAc(b1-2)Man(a1-3)]Man(b1-4)GlcNAc(b1-4)GlcNAc
# Procedure, shortened: as §1
# [15] = target: Gal(b1-4)GlcNAc(b1-3)Gal(b1-4)Glc
# Procedure, shortened: as §1
# [16] = target: Gal(b1-4)GlcNAc(b1-3)Gal(b1-4)GlcNAc
# Procedure, shortened: as §1
# [17] = target: Gal(b1-4)GlcNAc(b1-3)Gal(b1-4)GlcNAc(b1-3)Gal(b1-4)GlcNAc
# Procedure, shortened: as §1
# [18] = target: Gal(b1-4)GlcNAc(b1-3)Gal(b1-4)GlcNAc(b1-3)Gal(b1-4)GlcNAc(b1-2)Man(a1-3)[Gal(b1-4)GlcNAc(b1-3)Gal(b1-4)GlcNAc(b1-3)Gal(b1-4)GlcNAc(b1-2)Man(a1-6)]Man(b1-4)GlcNAc(b1-4)GlcNAc
# Procedure, shortened: as §1
# [19] = target: Gal(b1-4)GlcNAc(b1-3)Gal(b1-4)GlcNAc(b1-3)Gal(b1-4)GlcNAc(b1-2)Man(a1-3)[Gal(b1-4)GlcNAc(b1-3)Gal(b1-4)GlcNAc(b1-3)Gal(b1-4)GlcNAc(b1-2)Man(a1-6)]Man(b1-4)GlcNAc(b1-4)[Fuc(a1-6)]GlcNAc
# Procedure, shortened: as §1
binder,measurement,setting,value
B1567 (Bifidobacterium sp) (protein) MKFTTAKKAVALTGAVAMLVSVAACGSDSGKSSQPAQDSDVKEITVWAWEPSLTQVAKDFEKETGIKVDLKNVGTNTKEYTQLDNAIEAGSGAPDVAQVEYYAVPQYAIKGNLLDITDKTSGYKDFYTPGPWASVQFAGKVYGLPMDSGPMAFFYNKEVFDKAGVDAEQIKTWDQYYDAAKKIHALGDNYYITSDTGDAGFFDSMTWLAGAKPFQTSSDGSEVTVNLTEDKGVKTFTDFWQKLLDEGLLDTKTAGWSEDWFKGMVDGTIASLFTGAWMPANLANSAADGAGKWRVTQMPTADGSTTNSENGGSSLAVLASTKKADAAYQFIEYANHGAGVATRVAGGAFPADKASLEKDSFKNATTVKNADGQDVDYFGGQKYNEVLAQAAENVSSGYQFLPFEVKARTIFGDYFGKSYTGDQKLSDGVAAWQKALQDYGKDQGFTVK,glycan array binding signal (z-score),[1],-0.161
same,glycan array binding signal (z-score),[2],-0.08
same,glycan array binding signal (z-score),Fuc(a1-2)Gal(b1-4)Glc6S,-0.184
same,glycan array binding signal (z-score),[3],-0.127
same,glycan array binding signal (z-score),[4],-0.104
same,glycan array binding signal (z-score),[5],-0.097
same,glycan array binding signal (z-score),[6],0.019
same,glycan array binding signal (z-score),[7],-0.15
same,glycan array binding signal (z-score),Fuc(a1-4)GlcNAc,-0.077
same,glycan array binding signal (z-score),Gal(a1-3)Gal(b1-3)GlcNAc,-0.129
same,glycan array binding signal (z-score),[8],0.067
same,glycan array binding signal (z-score),[9],-0.013
same,glycan array binding signal (z-score),Gal(b1-3)GlcNAc(b1-2)Man,0.008
same,glycan array binding signal (z-score),[10],-0.138
same,glycan array binding signal (z-score),[11],-0.133
same,glycan array binding signal (z-score),[12],-0.08
same,glycan array binding signal (z-score),Gal(b1-4)GlcNAc(b1-2)Man,-0.12
same,glycan array binding signal (z-score),[13],-0.101
same,glycan array binding signal (z-score),[14],-0.145
same,glycan array binding signal (z-score),[15],14.9
same,glycan array binding signal (z-score),[16],0.588
same,glycan array binding signal (z-score),[17],1.4
same,glycan array binding signal (z-score),[18],0.282
same,glycan array binding signal (z-score),[19],0.333
